Assay results published in PubChem BioAssay (Tox21).
Inconclusive results are not listed. A call without a number means that no potency is given here. Active and inactive are the calls of the source. Calls come from the whole dose curve; as a rule, active = well fitted activation curve with a large enough effect in the signal ratio in the repeat runs (not every such curve was filed as active); inconclusive = weak or mixed curves; inactive = flat fitted curve, though single readings scatter; the % refers to the signal ratio.

assay: p53 small molecule agonists, cell-based qHTS assay (AID 1963582); conditions: HCT-116 p53RE-bla reporter, beta-lactamase FRET ratio, 16 h; series mostly up to 66 µM
Source text: National Center for Advancing Translational Sciences [NCATS]
Division of Preclinical Innovation [DPI]
U.S. Environmental Protection Agency [EPA]
National Institutes of Environmental Health Sciences [NIEHS]
National Toxicology Program [NTP]
U.S. Food and Drug Administration [FDA]
p53, a tumor suppressor protein, is activated following cellular insult, including DNA damage and other cellular stresses. The activation of p53 regulates cell fate by inducing DNA repair, cell cycle arrest, apoptosis, or cellular senescence. The activation of p53, therefore, is a good indicator of DNA damage and other cellular stresses. […] The activation of the reporter gene under culture conditions can be detected by fluorescence intensity. This cell line was used to screen the Tox21 10K compound library in a 1536-well plate format and to identify agonists that activate the p53 signaling pathway.
Tox21 Assay Protocol Summary:
The p53RE-bla cells were dispensed at 4,000 cells/5 ul/well in 1536-well black wall/clear bottom plates using a Multidrop dispenser. After the assay plates were incubated at a 37 C/5% CO2 incubator for 5 hours, 23 nL of compounds dissolved in DMSO, positive controls or DMSO only was transferred to the assay plate by a pin tool. The plates were incubated at 37 C for 16 hours. After 1 uL of LiveBLAzerTM B/G FRET substrate was added using a Flying Reagent Dispenser, the plates were incubated at room temperature for 2 hours, and fluorescence intensity was measured by an Envision plate reader.
Potency is the fitted concentration of half-maximal effect.

Structure (SMILES) | Potency | activation
CO[Si](OC)(OC)OC | inactive | 
O=C(CCCCCCCCC#CI)Oc1ccccc1 | inactive | 
C1COC(NC(C2CC2)C2CC2)=N1 | inactive | 
CCC(Cc1ccccc1)(C(=O)c1ccc(N2CCOCC2)cc1)N(C)C (stereo not given) | inactive | 
Oc1ccc(Nc2ccccc2)cc1 | inactive | 
O=[N+]([O-])c1cccc(I)c1 | inactive | 
NS(=O)(=O)Cc1noc2ccccc12 | inactive | 
CC(C)CCCC(C)(C)O | inactive | 
CCCCCCCCCC=O | inactive | 
CC12CCCC=C1C(=O)OC2=O (stereo not given) | inactive | 
CC(C)(O)c1ccc(CNC(=O)c2cccnc2Oc2ccc(F)cc2)cc1 | inactive | 
CCOc1ccccc1O[C@H](c1ccccc1)[C@H]1CNCCO1 | inactive | 
Nc1ncnc(Nc2ccccc2)n1 | inactive | 
CCN1CCCC1CN (stereo not given) | inactive | 
Nc1ccn([C@@H]2O[C@H](CO)[C@@H](O)C2(F)F)c(=O)n1 | 199 nM (active) | 
C=C[Si](C)(C)O[Si](C)(C)C=C | inactive | 
CCCCCOC(=O)CCCC | inactive | 
BrCCCCCBr | inactive | 
Nc1cccc2c(=O)[nH][nH]c(=O)c12 | inactive | 
CC1CC(C)C(=O)C1=O (stereo not given) | inactive | 

Structure (SMILES) | Potency | activation
CCC(C)CCCC(C)(C)O (stereo not given) | inactive | 
O=C(Nc1cccc(C2=NCCN2)c1)Nc1cccc(C2=NCCN2)c1 |  | 1.58% [at 13.5 µM] (inactive)
CC(C)SCc1ccco1 | inactive | 
CC(=O)OCC(=O)[C@@]1(O)CC[C@H]2[C@@H]3CCC4=CC(=O)C=C[C@]4(C)[C@@]3(F)[C@@H](O)C[C@@]21C | inactive | 
O=C(O)CNCC(=O)O |  | 0.447% [at 5.99 µM] (inactive)
COCCOC(=O)C1=C(C)NC(C)=C(C(=O)OC/C=C/c2ccccc2)C1c1cccc([N+](=O)[O-])c1 (stereo not given) | inactive | 
CCCCNc1ccc(C(=O)OCCN(C)C)cc1 | inactive | 
C[C@H](N)[C@H](O)c1cccc(O)c1 | inactive | 
C1CCN(CN2CCCCC2)CC1 | inactive | 
CNS(=O)(=O)Cc1ccc2[nH]cc(CCN(C)C)c2c1 | inactive | 
CCOC(C)=O | inactive | 
COc1ccc(CN2CCN(C(c3ccc(F)cc3)c3ccc(F)cc3)CC2)c(OC)c1OC | inactive | 
CC(=O)C(C)=O | inactive | 
CC/C=C\CC/C=C/C(OCC)OCC | inactive | 
CN1CCN(c2c(F)cc3c(=O)c(C(=O)O)cn4c3c2OCN4C)CC1 |  | -0.645% [at 13.5 µM] (inactive)
CCCCCCCCCCCC(=O)N(CC)CC | inactive | 
Nc1nc(CC(=O)O)cs1 | inactive | 
FC(F)(F)C(F)(F)C(F)(F)C(F)(F)CCI | inactive | 
CC(C)=CCC1=C(O)c2ccccc2C(=O)C1=O | 4060 nM (active) | 
CCCCCCOC(=O)CCCCC | inactive | 
